According to PubChem BioAssay:
The other results are listed elsewhere or left out. Unmarked numbers belong to inactive results. Activity calls are given as the source filed them.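 The calls were made as follows, unless noted: active = dye signal at least 3 control SD above or below untreated wells in both duplicates, raw fluorescence within 3, either direction; inactive = the rest.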

How the values were obtained:
[1] = biological target: Inward rectifier potassium channel 2 (Mus musculus) (UniProt P35561); assay: inhibition of Kir2.1 inward rectifier potassium flux – cell-based, FluxOR thallium flux, duplicate, confirmation (AID 2032;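 active = Primary-screen hit whose thallium flux fell at least 3 control SD below untreated wells in both duplicates, with normal baseline fluorescence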); settings: Kir2.1-expressing cells, FluxOR thallium flux fluorescence, at 10 µM; hits give low values
Inward rectifier potassium channel 2 (Mus musculus), sequence (P35561 whole entry, looked up): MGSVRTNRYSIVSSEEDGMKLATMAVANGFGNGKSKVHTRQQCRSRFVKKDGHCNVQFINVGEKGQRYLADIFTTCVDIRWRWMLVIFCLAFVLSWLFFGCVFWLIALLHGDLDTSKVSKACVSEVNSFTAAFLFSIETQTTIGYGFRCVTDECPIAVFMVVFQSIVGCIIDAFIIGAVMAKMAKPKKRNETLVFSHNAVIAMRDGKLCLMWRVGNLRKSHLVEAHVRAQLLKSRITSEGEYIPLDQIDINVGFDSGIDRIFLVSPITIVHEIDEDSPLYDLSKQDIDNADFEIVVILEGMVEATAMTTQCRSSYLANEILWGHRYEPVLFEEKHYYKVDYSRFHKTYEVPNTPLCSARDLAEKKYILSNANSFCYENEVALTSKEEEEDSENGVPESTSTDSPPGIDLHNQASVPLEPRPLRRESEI

[2] = parental HEK293 cell activity, no Kir2.1 – FluxOR thallium flux, duplicate, single concentration, counter-screen for Kir2.1 inhibitor project, confirmation (AID 2105); settings: parental HEK293 cells, FluxOR thallium flux fluorescence, at 10 µM; 0% = unstimulated blank wells;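 as to FluxOR signal as % of negative control (100 = no effect): percent is based on the flux ratio of peak minus minimum fluorescence over baseline F0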

For `O=C(CCl)N(Cc1cccc([N+](=O)[O-])c1)c1cccc(Cl)c1`, the outcome [1] was “inactive” and the outcome [2] was “inactive”.
In the case of `CC12CN(Cc3ccccc3)CC(C)(CN(Cc3ccccc3)C1)C2=NO`, the Tl flux remaining, % of negative control (hits give low values) [1] is reported as 54.5% (active) and the outcome [2] is reported as “inactive”.
In the case of `COc1ccc(F)c(-c2nc(CN3CCC(c4ccccc4)CC3)c(C)o2)c1`, the Tl flux remaining, % of negative control (hits give low values) [1] is reported as 45.5% (active) and the outcome [2] is reported as “inactive”.
With `CCCCCCCCCCOC(=O)Cn1c(COc2ccc(C)cc2)[n+](C)c2ccccc21` the outcome [1] was “inactive” and the outcome [2] was “inactive”.
With `COc1ccc(Nc2ncnc3sc(C)cc23)cc1` the outcome [1] was “inactive” and the outcome [2] was “inactive”.
With `CCCCOC(=O)Cn1c(=O)n(CC(=O)OCCCC)c2cc(C)ccc21` the outcome [1] was “inactive” and the outcome [2] was “inactive”.
In the case of `OCCNCc1cccc(OCc2ccccc2Cl)c1`, the Tl flux remaining, % of negative control (hits give low values) [1] is reported as 62% (active) and the outcome [2] is reported as “inactive”.
For `CC1COc2ccccc2N1S(=O)(=O)c1ccccc1` (centres undefined), the Tl flux remaining, % of negative control (hits give low values) [1] was 60% (active) and the outcome [2] was “inactive”.
With `CCn1cc(CCC(=O)NCc2ccc(F)cc2)c2ccccc21` the Tl flux remaining, % of negative control (hits give low values) [1] was 56.5% (active) and the outcome [2] was “inactive”.
With `C=CCNC(=S)/N=c1/ccccn1Cc1ccccc1` the Tl flux remaining, % of negative control (hits give low values) [1] was 64% (active) and the outcome [2] was “inactive”.
In the case of `COc1ccc2c(c1)C=CC1(O2)N(CCO)c2ccccc2C1(C)C` (centres undefined), the outcome [1] is reported as “inactive” and the FluxOR signal as % of negative control (100 = no effect) [2] is reported as 53.5% (active).
In the case of `CN(Cc1ccccc1)CC(O)COc1ccc(CNCc2cc3ccccc3s2)cc1` (centres undefined), the Tl flux remaining, % of negative control (hits give low values) [1] is reported as 33.5% (active) and the FluxOR signal as % of negative control (100 = no effect) [2] is reported as 74.5% (active).
With `COc1cc(CNCc2ccc(OC)c3ccccc23)cc(OC)c1OC` the Tl flux remaining, % of negative control (hits give low values) [1] was 51% (active) and the outcome [2] was “inactive”.
With `CCC(=O)OCc1c(C(F)(F)F)nn(C)c1Oc1cccc(C(F)(F)F)c1` the outcome [1] was “inactive” and the outcome [2] was “inactive”.
With `C(=C\c1ccccc1)/CSc1nnc(-c2cccnc2)n1Cc1ccco1` the Tl flux remaining, % of negative control (hits give low values) [1] was 37% (active) and the outcome [2] was “inactive”.
With `O=C(Cc1c[nH]c2ccccc12)OCCOC(=O)Cc1c[nH]c2ccccc12` the Tl flux remaining, % of negative control (hits give low values) [1] was 48.5% (active) and the outcome [2] was “inactive”.
For `CCCCCCCCn1c2c(c(=N)c3c1CCC3)CCCC2`, the Tl flux remaining, % of negative control (hits give low values) [1] was 10% (active) and the outcome [2] was “inactive”.
With `COc1ccc(CCNCc2c(-c3ccccc3)n(C)c3ccccc23)cc1` the Tl flux remaining, % of negative control (hits give low values) [1] was 33.5% (active) and the FluxOR signal as % of negative control (100 = no effect) [2] was 72% (active).
For `CC1CN(C(=O)CCC(=O)NCCCN2CCC(Cc3ccccc3)CC2)c2cc(Cl)ccc2O1` (centres undefined), the Tl flux remaining, % of negative control (hits give low values) [1] was 35.5% (active) and the outcome [2] was “inactive”.
In the case of `COc1ccccc1CCNS(=O)(=O)c1cc2c3c(c1)C(C)C(=O)N3CCC2` (centres undefined), the Tl flux remaining, % of negative control (hits give low values) [1] is reported as 62% (active) and the outcome [2] is reported as “inactive”.
For `CCN(CC)CCC(c1ccc2c(c1)OCO2)c1c(OC)cc(OC)c2c(-c3ccccc3)cc(=O)oc12` (centres undefined), the Tl flux remaining, % of negative control (hits give low values) [1] was 65.5% (active) and the outcome [2] was “inactive”.
For `COCCNC(=O)COc1ccc(N(C)S(=O)(=O)c2ccc3ccccc3c2)cc1`, the Tl flux remaining, % of negative control (hits give low values) [1] was 58% (active) and the outcome [2] was “inactive”.
In the case of `CC(C)(C)c1cc2cccnc2n1Cc1cccc(F)c1`, the Tl flux remaining, % of negative control (hits give low values) [1] is reported as 72% (active) and the outcome [2] is reported as “inactive”.
In the case of `Clc1ccc(-c2cc(C3CCNCC3)[nH]n2)c(Cl)c1`, the Tl flux remaining, % of negative control (hits give low values) [1] is reported as 22.5% (active) and the outcome [2] is reported as “inactive”.
For `COc1ccc(CN2CCC(c3nc4ccc(Cl)cc4[nH]3)CC2)cc1`, the Tl flux remaining, % of negative control (hits give low values) [1] was 30% (active) and the outcome [2] was “inactive”.
With `COc1cc(/C=N/O)cc(Br)c1OS(=O)(=O)c1ccc(C)cc1` the Tl flux remaining, % of negative control (hits give low values) [1] was 57.5% (active) and the outcome [2] was “inactive”.
With `CC(C)(c1ccccc1)c1ccc(OCCN2CCCC2)cc1` the Tl flux remaining, % of negative control (hits give low values) [1] was 44% (active) and the outcome [2] was “inactive”.
With `O=C(Nc1ccccc1Cl)/C(Cl)=C(\Cl)S(=O)c1ccccc1` (centres undefined) the Tl flux remaining, % of negative control (hits give low values) [1] was 60.5% (active) and the FluxOR signal as % of negative control (100 = no effect) [2] was 57.5% (active).
With `CSc1c(SCc2ccccc2)cnn(Cc2ccccc2)c1=O` the outcome [1] was “inactive” and the outcome [2] was “inactive”.
In the case of `NC(N)=Nc1nc(-c2ccccc2)c2cc(Cl)ccc2n1`, the outcome [1] is reported as “inactive” and the outcome [2] is reported as “inactive”.
For `COc1cccc(CN(C)CC(O)COC(c2ccccc2)c2ccccc2C)c1` (centres undefined), the Tl flux remaining, % of negative control (hits give low values) [1] was 66% (active) and the outcome [2] was “inactive”.
For `COc1ccccc1-c1n[nH]c2c1[C@H](C)CC[C@H]2C(C)C`, the outcome [1] was “inactive” and the outcome [2] was “inactive”.
With `COc1ccc(CCC(C)N2CCc3ccccc3C2)cc1` (centres undefined) the Tl flux remaining, % of negative control (hits give low values) [1] was 25.5% (active) and the outcome [2] was “inactive”.
With `CCCOc1ccc(C(=O)C(CCC(CNCC)C(=O)c2ccc(OCCC)cc2)CNCC)cc1` (centres undefined) the Tl flux remaining, % of negative control (hits give low values) [1] was 48% (active) and the outcome [2] was “inactive”.
For `Clc1c(OCCCn2ccnc2)ccc2ccccc12`, the outcome [1] was “inactive” and the outcome [2] was “inactive”.
With `Cn1c(SCC(=O)N2CCCc3ccccc32)nc2ccccc2c1=O` the Tl flux remaining, % of negative control (hits give low values) [1] was 71.5% (active) and the FluxOR signal as % of negative control (100 = no effect) [2] was 66.5% (active).
With `Cc1cc(C)c(C)c(S(=O)(=O)Nc2ccc(O)cc2)c1C` the Tl flux remaining, % of negative control (hits give low values) [1] was 65.5% (active) and the outcome [2] was “inactive”.
